# Data published in PubChem BioAssay (EPA / NIEHS).
# Results filed as inconclusive are left out. Calls of active or inactive are those of the source. How the source made its calls: active means hit-call score of the fitted dose curve at least 0.9, where 1 is the maximum; inconclusive means response in the unintended direction; inactive means score below 0.9.
# Molecular target: AR (gene 367) (UniProt P10275)
# Assay: ACEA_AR_antagonist_80hr: ACEA Biosciences xCELLigence Real-Time Cell Analysis on Androgen Receptor Antagonism for Proliferation (AID 2283787);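 further: 22Rv1 human prostate cancer cells with growth followed by electrical impedance; hits lower the impedance growth signal relative to DMSO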
# Summary of the method: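 Measures real-time proliferation of 22Rv1 prostate cancer cells by electrode impedance at 80 hours after dosing. Test articles ran at eight concentrations (1:4 steps, top 100 uM final) in biological duplicate.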
# Sequence of AR (gene 367) (P10275 whole entry, looked up): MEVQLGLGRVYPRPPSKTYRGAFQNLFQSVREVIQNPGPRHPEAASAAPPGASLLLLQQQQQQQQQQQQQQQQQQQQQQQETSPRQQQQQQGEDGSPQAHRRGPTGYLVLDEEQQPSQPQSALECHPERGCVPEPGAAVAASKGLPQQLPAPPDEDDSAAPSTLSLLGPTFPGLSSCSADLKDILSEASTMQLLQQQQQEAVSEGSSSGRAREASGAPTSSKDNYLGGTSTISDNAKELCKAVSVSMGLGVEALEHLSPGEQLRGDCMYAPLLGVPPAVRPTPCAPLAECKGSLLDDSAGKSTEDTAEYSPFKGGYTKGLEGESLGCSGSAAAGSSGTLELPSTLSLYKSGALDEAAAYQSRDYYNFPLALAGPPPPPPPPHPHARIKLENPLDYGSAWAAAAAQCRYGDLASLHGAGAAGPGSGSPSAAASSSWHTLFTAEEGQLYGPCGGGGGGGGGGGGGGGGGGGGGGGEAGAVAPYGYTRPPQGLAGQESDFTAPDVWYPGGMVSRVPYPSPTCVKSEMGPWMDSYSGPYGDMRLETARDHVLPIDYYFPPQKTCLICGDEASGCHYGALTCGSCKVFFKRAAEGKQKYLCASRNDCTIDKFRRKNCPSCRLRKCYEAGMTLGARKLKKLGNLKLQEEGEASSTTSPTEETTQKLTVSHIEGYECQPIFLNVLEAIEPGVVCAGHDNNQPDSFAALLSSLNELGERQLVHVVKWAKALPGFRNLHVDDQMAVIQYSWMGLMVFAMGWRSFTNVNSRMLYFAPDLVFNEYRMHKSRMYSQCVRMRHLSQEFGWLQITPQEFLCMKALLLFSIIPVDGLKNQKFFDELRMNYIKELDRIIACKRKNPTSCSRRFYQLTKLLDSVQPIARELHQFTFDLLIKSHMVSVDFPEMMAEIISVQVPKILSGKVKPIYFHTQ
smiles,measurement,value
Cc1ccc(C)c(OCCCC(C)(C)C(=O)O)c1,outcome,inactive
